Test results published in publication PMC9838217, “Structure of SALL4 zinc finger domain reveals link between AT-rich DNA binding and Okihiro syndrome”.
Substitutions are numbered along the chain they refer to.

Assays:
[1] = biological target: T1, SALL4 ZFC4 R900W (HT-SELEX) (Mus musculus, UniProt Q8BX22 870-940, R900W); experiment: HT-SELEX; high values mean tight binding; conditions: protein: recombinant; vector His6-GST; dsDNA, one strand shown
T1 sequence: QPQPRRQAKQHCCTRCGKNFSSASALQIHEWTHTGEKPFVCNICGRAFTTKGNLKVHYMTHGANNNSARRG
How it was run: (§1)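 Purified recombinant mouse SALL4 zinc finger cluster 4 (residues 870–940, 1 µg) and library DNA (1.5 µg first cycle, 200 ng later) were incubated for 10 min at room temperature in 100 µl of 10 mM Tris–HCl pH 7.5, 50 mM NaCl, poly(dI-dC) and DTT. After Ni2+ bead capture and up to 6 triplicate cycles of selection, DNA was MiSeq-sequenced and scanned for 6-mers. Binding signal is the fold change in each canonical k-mer's read fraction relative to the initial random library.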

[2] = biological target: T2, SALL4 ZFC4 G921D (HT-SELEX) (Mus musculus, UniProt Q8BX22 870-940, G921D); experiment: HT-SELEX; high values mean tight binding; conditions: protein: recombinant; vector His6-GST; dsDNA, one strand shown
T2 sequence: T1 sequence with W31R, G52D
How it was run: as §1

Sequence | binding signal [1] [fold-change vs cycle 0] | binding signal [2] [fold-change vs cycle 0]
ATTCTC | 1.55 ± 0.0853 | 1.41 ± 0.126
AGCTCG | 0.347 ± 0.0155 | 0.487 ± 0.0527
CGACGA | 0.288 ± 0.00345 | 0.415 ± 0.0734
CGCAGC | 0.0883 ± 0.014 | 0.191 ± 0.0678
AGCGGG | 0.168 ± 0.0263 | 0.277 ± 0.0671
AGGGCC | 0.158 ± 0.0102 | 0.28 ± 0.0679
CGAGCG | 0.115 ± 0.0072 | 0.24 ± 0.0639
CGGGGC | 0.0617 ± 0.00701 | 0.163 ± 0.0639
AGCGTC | 0.301 ± 0.0204 | 0.444 ± 0.0717
ACGGCG | 0.0768 ± 0.0155 | 0.177 ± 0.0582
CCTCCG | 0.252 ± 0.0142 | 0.367 ± 0.0686
CGGCAG | 0.106 ± 0.00823 | 0.214 ± 0.0627
GCGCGA | 0.0544 ± 0.00435 | 0.152 ± 0.0576
GCCGTA | 0.228 ± 0.00567 | 0.345 ± 0.066
CCGACG | 0.143 ± 0.00739 | 0.255 ± 0.0634
GCACCC | 0.1961 ± 0.000728 | 0.322 ± 0.0644
GGACCC | 0.246 ± 0.0211 | 0.387 ± 0.0656
GGCACC | 0.163 ± 0.0146 | 0.28 ± 0.0664
CGAGGC | 0.149 ± 0.0127 | 0.271 ± 0.0651
AAGCGG | 0.29 ± 0.026 | 0.396 ± 0.0731
CCGTGC | 0.143 ± 0.00796 | 0.251 ± 0.0641

Sequence | binding signal [1] [fold-change vs cycle 0] | binding signal [2] [fold-change vs cycle 0]
CCGCCG | 0.0347 ± 0.00309 | 0.117 ± 0.0571
ATCGGC | 0.223 ± 0.00552 | 0.362 ± 0.0707
ACCGCC | 0.117 ± 0.0115 | 0.235 ± 0.0718
GCAGGC | 0.124 ± 0.00995 | 0.24 ± 0.0592
GAACGC | 0.308 ± 0.012 | 0.446 ± 0.0568
GGCTCA | 0.336 ± 0.00359 | 0.477 ± 0.0634
CCCACG | 0.214 ± 0.0117 | 0.319 ± 0.0528
CGATGC | 0.312 ± 0.0118 | 0.454 ± 0.0801
GACAGC | 0.361 ± 0.0178 | 0.491 ± 0.0963
AAGGCG | 0.265 ± 0.014 | 0.425 ± 0.0847
GGGACC | 0.257 ± 0.0113 | 0.386 ± 0.0917
CGAGCC | 0.138 ± 0.0111 | 0.272 ± 0.0858
CCGCGG | 0.0426 ± 0.00565 | 0.128 ± 0.0621
CTACGC | 0.278 ± 0.0143 | 0.414 ± 0.0855
CCACGG | 0.219 ± 0.0185 | 0.334 ± 0.0695
CGCCTC | 0.152 ± 0.0261 | 0.277 ± 0.0696
CCGGAG | 0.255 ± 0.0305 | 0.352 ± 0.0596
CGGCGA | 0.077 ± 0.0153 | 0.177 ± 0.0705
CCCCAC | 0.272 ± 0.0152 | 0.375 ± 0.0668
GCCCGA | 0.125 ± 0.0121 | 0.243 ± 0.0758
